# Test results published in PubChem BioAssay (Tox21).
# A number with no mark means an inactive call. Results filed as inconclusive are left out. A call without a number means that no potency is given here. Calls of active or inactive are those of the source. Unless noted, calls follow the shape of the dose curve; as a rule, active = well fitted curve in the direction sought with a large enough effect in the repeat runs; inconclusive = weak or mixed curves; inactive = no such curve, though single readings can be large; an effect the other way counts as inactive or inconclusive.
# Experiments:
# [1] = qHTS assay for small molecule agonists of the p53 signaling pathway (AID 651631; calls by dose curve; also: nearly all actives have a fitted effect of over 15% in size; also: potency is read from the fitted curve at half-maximal effect)
# Summary of the method: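 HCT-116 cells carrying a stable p53 response element–beta-lactamase reporter were plated, rested 5 h at 37 °C, then exposed to compound in DMSO for 16 h at 37 °C; reporter activity was read as FRET substrate fluorescence after 2 h at room temperature.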
# [2] = qHTS assay for small molecules that induce genotoxicity in human embryonic kidney cells expressing luciferase-tagged ATAD5 (AID 651632); also: nearly all actives have a fitted effect of over 15% in size; also: potency is read from the fitted curve at half-maximal effect
# Summary of the method: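 HEK293T cells carrying luciferase-tagged ATAD5 were given compound or DMSO vehicle and incubated 16 hr at 37C, 5% CO2. Luciferase activity was read after 30 min at room temperature with Amplite; a rise signals genotoxic stress.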
# [3] = qHTS assay for small molecule agonists of the p53 signaling pathway - cell viability (AID 651633; calls by dose curve; also: series mostly up to about 83 µM; nearly all actives have a fitted effect of over 30% in size)
# Summary of the method: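 Viability counter-read: CellTiter-Glo luminescence (30 min, room temperature) in the same p53RE-bla plates. These plates had been exposed to compounds for 16 h at 37 C.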
# [4] = qHTS assay for small molecule disruptors of the mitochondrial membrane potential - cell viability (AID 720634; calls by dose curve;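 also: human HepG2 liver cancer cells; series mostly up to about 83 µM; nearly all actives have a fitted effect of over 20% in size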)
# Summary of the method: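 HepG2 cells, 2,000 per well, attached overnight, then treated 1 hr at 37 C, 5% CO2. Viability read as ATP by CellTiter-Glo luminescence after 30 min at room temperature. Read in the same wells as the m-MPI membrane-potential dye assay.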
# [5] = qHTS assay to test for compound auto fluorescence at 590 nm (red) in HepG2 cells (AID 720674)
# Summary of the method: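 We screened compounds on adherent HepG2 cells, incubating them for an hour at 37 C in 5% CO2 before reading emission at 590 nm under 540 nm excitation; values reflect equivalence to Rose Bengal sodium fluorescence.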
# [6] = qHTS assay to test for compound auto fluorescence at 535 nm (green) in HepG2 cells (AID 720675)
# [7] = qHTS assay to test for compound auto fluorescence at 590 nm (red) in HEK293 cells (AID 720679)
# Summary of the method: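 We plated HEK293 cells in 10% dialyzed FBS medium, let them adhere for 4-5 hr, then added 23 nL compound. Overnight at 37C and 5% CO2 preceded fluorescence measurement at 540/590nm.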
# [8] = qHTS assay to test for compound auto fluorescence at 535 nm (green) in HEK293 cells (AID 720680)
# [9] = qHTS assay to test for compound auto fluorescence at 460 nm (blue) in HEK293 cell free culture (AID 720681)
# Summary of the method: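 Blue fluorescence (Ex 405/Em 460 nm, triamterene-equivalent) was read immediately after pin transfer of compound or DMSO into medium (DMEM, 10% FBS) without cells.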
# [10] = qHTS assay to test for compound auto fluorescence at 535 nm (green) in HEK293 cell free culture (AID 720682)
# Summary of the method: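 Read-out: 485/535 nm fluorescence intensity, calibrated against fluorescein. Medium only (DMEM + 10% FBS, no cells); test compound or DMSO vehicle added by pintool before plate reading.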
# [11] = qHTS assay to test for compound auto fluorescence at 590 nm (red) in HEK293 cell free culture (AID 720683)
# Summary of the method: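 Red-channel autofluorescence of compounds in culture medium (DMEM, 10% FBS), no cells, measured at 540/590 nm. Rose Bengal sodium is the reference fluorophore for equivalence.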
# [12] = qHTS assay to test for compound auto fluorescence at 590 nm (red) in HepG2 cell free culture (AID 720684)
# Summary of the method: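 Plate contents were MEM with 10% FBS plus test compound or DMSO, no cells. Fluorescence was recorded with 540 nm excitation and 590 nm emission.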
# [13] = qHTS assay to test for compound auto fluorescence at 460 nm (blue) in HepG2 cell free culture (AID 720685)
# Summary of the method: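 Compound (23 nL) or DMSO pinned into cell-free MEM with 10% FBS; blue fluorescence read at 405/460 nm excitation/emission, expressed as auto-fluorescence equivalency to triamterene.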
# [14] = qHTS assay to test for compound auto fluorescence at 460 nm (blue) in HepG2 cells (AID 720687)
# Summary of the method: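 Blue-channel autofluorescence (Ex/Em 405/460 nm, triamterene-equivalent) was measured after 1 hr compound exposure at 37 C, 5% CO2. Cells were HepG2, plated overnight at 37 C in MEM plus 10% FBS.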
# [15] = target: Glucocorticoid receptor (Homo sapiens) (UniProt P04150); test: qHTS assay to identify small molecule agonists of the glucocorticoid receptor (GR) signaling pathway (AID 720691; active = well fitted activation curve with a large enough effect in the signal ratio in the repeat runs, not every such curve was filed as active; the % refers to the signal ratio)
# Summary of the method: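 GR-bla HeLa cells carrying a GRE-driven beta-lactamase reporter, exposed to compounds for 18 h at 37 C. Reporter activation read as fluorescence after 2 h with LiveBLAzer B/G FRET substrate at room temperature.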
# [16] = target: Glucocorticoid receptor (Homo sapiens) (UniProt P04150); test: qHTS assay to identify small molecule antagonists of the glucocorticoid receptor (GR) signaling pathway (AID 720692; active = well fitted inhibition curve with a large enough effect in the signal ratio in the repeat runs, not every such curve was filed as active; the % refers to the signal ratio; also: potency is read from the fitted curve at half-maximal effect)
# Summary of the method: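 GR-bla HeLa cells carrying a GRE-driven beta-lactamase reporter received compound after 4 h plating, then dexamethasone (5 nM final). After 18 h at 37C, the FRET substrate was loaded for 2 h at room temperature and fluorescence read.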
# [17] = qHTS assay for small molecule disruptors of the mitochondrial membrane potential (AID 720635); also: potency is read from the fitted curve at half-maximal effect
# Summary of the method: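 Mitochondrial membrane potential tracked with Mito-MPS dye, red aggregates (ex 540/em 590 nm) against green monomers (ex 490/em 535 nm). Compound treatment 1 hr at 37C, dye 30 min in HepG2.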
# [18] = qHTS assay to test for compound auto fluorescence at 460 nm (blue) in HEK293 cells (AID 720678)
# Summary of the method: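 Triamterene serves as the blue fluorophore standard. Compound signal at 405/460 nm is read in HEK293 wells (2,000 cells, 10% dialyzed FBS) after overnight treatment at 37C.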
# [19] = qHTS assay to test for compound auto fluorescence at 535 nm (green) in HepG2 cell free culture (AID 720686)
# [20] = qHTS assay for small molecules that induce genotoxicity in human embryonic kidney cells expressing luciferase-tagged ATAD5 - cell viability (AID 651634; calls by dose curve; also: nearly all actives have a fitted effect of over 25% in size; also: potency is read from the fitted curve at half-maximal effect)
# Summary of the method: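 HEK293T cells carrying luciferase-tagged ATAD5, 2,000 cells/well, exposed to compound for 15.5 hr at 37C. Viability read as live-cell protease activity by CellTiter-Fluor fluorescence after 30 min at 37C.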
# Sequence of Glucocorticoid receptor (Homo sapiens) (P04150 whole entry, looked up): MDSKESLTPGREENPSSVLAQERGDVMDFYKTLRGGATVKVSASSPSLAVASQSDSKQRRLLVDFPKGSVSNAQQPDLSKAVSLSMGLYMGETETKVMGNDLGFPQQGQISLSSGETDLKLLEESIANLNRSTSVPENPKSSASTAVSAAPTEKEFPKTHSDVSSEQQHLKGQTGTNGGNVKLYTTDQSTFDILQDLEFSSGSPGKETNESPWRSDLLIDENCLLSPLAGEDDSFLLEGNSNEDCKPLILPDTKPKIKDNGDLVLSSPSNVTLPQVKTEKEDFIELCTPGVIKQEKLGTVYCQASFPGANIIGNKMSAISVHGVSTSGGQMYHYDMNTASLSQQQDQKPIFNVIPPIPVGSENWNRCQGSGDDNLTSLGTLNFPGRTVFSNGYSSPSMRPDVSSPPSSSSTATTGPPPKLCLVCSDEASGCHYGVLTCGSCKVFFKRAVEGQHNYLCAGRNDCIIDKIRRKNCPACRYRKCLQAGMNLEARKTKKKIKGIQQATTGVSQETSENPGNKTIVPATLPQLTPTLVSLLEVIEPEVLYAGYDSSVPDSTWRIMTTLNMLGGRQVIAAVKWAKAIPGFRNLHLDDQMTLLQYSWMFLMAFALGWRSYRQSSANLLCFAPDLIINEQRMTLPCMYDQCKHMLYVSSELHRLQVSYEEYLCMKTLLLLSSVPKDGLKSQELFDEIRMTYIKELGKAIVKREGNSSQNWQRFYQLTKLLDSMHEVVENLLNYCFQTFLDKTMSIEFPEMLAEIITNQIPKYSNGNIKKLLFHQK
SMILES,Potency [1],Potency [2],Potency [3],outcome [4],outcome [5],outcome [6],outcome [7],outcome [8],Potency [9],outcome [10],outcome [11],outcome [12],Potency [13],Potency [14],Potency [15],Potency [16],Potency [17],Potency [18],outcome [19],Potency [20]
C[C@@H]1[C@H](O)[C@@H](C)/C=C/C=C\C=C\C=C\C=C\C=C\C=C\[C@H](O[C@@H]2O[C@H](C)[C@@H](O)[C@H](N)[C@@H]2O)C[C@@H]2O[C@](O)(C[C@@H](O)C[C@@H](O)[C@H](O)CC[C@@H](O)C[C@@H](O)CC(=O)O[C@H]1C)C[C@H](O)[C@H]2C(=O)O (stereo in doubt),inactive,inactive,inactive,inactive,inactive,inactive,inactive,inactive,inactive,inactive,inactive,inactive,inactive,inactive,inactive,49 µM (active),,,,
COc1ccc(N)c([N+](=O)[O-])c1,inactive,inactive,inactive,inactive,inactive,inactive,inactive,inactive,inactive,inactive,inactive,inactive,,,inactive,inactive,inactive,inactive,inactive,
c1ccc(CNc2ncnc3c2ncn3C2CCCCO2)cc1 (stereo unspecified),inactive,,inactive,inactive,inactive,inactive,inactive,inactive,inactive,inactive,inactive,inactive,,inactive,inactive,inactive,,inactive,inactive,inactive
CN(C)CC/C=C1\c2ccccc2Sc2ccc(Cl)cc21,15 µM (active),inactive,,inactive,inactive,,,inactive,inactive,inactive,inactive,inactive,inactive,inactive,inactive,inactive,,inactive,inactive,inactive
Cc1cc(CCC(=O)OCCOCCOCCOC(=O)CCc2cc(C)c(O)c(C(C)(C)C)c2)cc(C(C)(C)C)c1O,inactive,inactive,inactive,,inactive,,inactive,inactive,inactive,inactive,inactive,inactive,inactive,,inactive,,59.6 µM (active),inactive,inactive,inactive
CCCCCC,inactive,,inactive,inactive,inactive,inactive,inactive,inactive,inactive,inactive,inactive,inactive,inactive,inactive,inactive,inactive,,,inactive,inactive
COc1ccc(CCN(C)CCCN2CCc3cc(OC)c(OC)cc3CC2=O)cc1OC,,inactive,inactive,inactive,inactive,inactive,inactive,inactive,inactive,inactive,inactive,inactive,inactive,inactive,,,inactive,inactive,inactive,inactive
CCCCC(CC)COS(=O)(=O)O (stereo unspecified),,inactive,inactive,inactive,inactive,inactive,inactive,inactive,inactive,inactive,inactive,inactive,inactive,inactive,,,inactive,inactive,,inactive
SCCc1cnccn1,61.1 µM (active),,inactive,inactive,inactive,inactive,,inactive,inactive,inactive,inactive,inactive,,inactive,,,inactive,inactive,inactive,inactive
CCN(Cc1cccc(S(=O)(=O)O)c1)c1ccc(C(=C2C=CC(=[N+](CC)Cc3cccc(S(=O)(=O)O)c3)C=C2)c2ccccc2S(=O)(=O)[O-])cc1,inactive,inactive,,,inactive,inactive,,inactive,inactive,inactive,inactive,inactive,,inactive,,,,,inactive,15.4 µM (active)
CC(=O)C(C)=O,inactive,inactive,inactive,,,inactive,inactive,inactive,inactive,inactive,inactive,inactive,inactive,inactive,inactive,inactive,,,inactive,inactive
O=C(Oc1ccccc1)c1ccc2ccccc2c1O,inactive,9.69 µM (active),inactive,,inactive,inactive,inactive,,inactive,inactive,inactive,inactive,inactive,inactive,inactive,,,inactive,inactive,inactive
COc1ccc(-n2nc(C(F)F)cc2-c2ccc(S(C)=O)cc2)cc1 (stereo unspecified),inactive,inactive,,inactive,inactive,inactive,inactive,,inactive,inactive,inactive,inactive,inactive,inactive,inactive,inactive,inactive,inactive,inactive,inactive
CCN(CC)c1cccc(O)c1,,inactive,inactive,inactive,inactive,inactive,inactive,inactive,inactive,inactive,inactive,inactive,,inactive,inactive,inactive,,inactive,inactive,inactive
